From PubChem BioAssay
CHT PAM: allosterically activates the human high affinity choline transporter; Q9GZV3; B-score at 10 µM; 310,000 compounds, 0.49% hits; CHT-expressing cells, membrane potential dye, choline EC20; hits give high values; LV-AA mutant CHT in HEK293 cells;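 active = initial fluorescence not abnormally high and integrated response B-score, plate-corrected, over 3 SD above library mean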
Target sequence (Q9GZV3 whole entry, looked up): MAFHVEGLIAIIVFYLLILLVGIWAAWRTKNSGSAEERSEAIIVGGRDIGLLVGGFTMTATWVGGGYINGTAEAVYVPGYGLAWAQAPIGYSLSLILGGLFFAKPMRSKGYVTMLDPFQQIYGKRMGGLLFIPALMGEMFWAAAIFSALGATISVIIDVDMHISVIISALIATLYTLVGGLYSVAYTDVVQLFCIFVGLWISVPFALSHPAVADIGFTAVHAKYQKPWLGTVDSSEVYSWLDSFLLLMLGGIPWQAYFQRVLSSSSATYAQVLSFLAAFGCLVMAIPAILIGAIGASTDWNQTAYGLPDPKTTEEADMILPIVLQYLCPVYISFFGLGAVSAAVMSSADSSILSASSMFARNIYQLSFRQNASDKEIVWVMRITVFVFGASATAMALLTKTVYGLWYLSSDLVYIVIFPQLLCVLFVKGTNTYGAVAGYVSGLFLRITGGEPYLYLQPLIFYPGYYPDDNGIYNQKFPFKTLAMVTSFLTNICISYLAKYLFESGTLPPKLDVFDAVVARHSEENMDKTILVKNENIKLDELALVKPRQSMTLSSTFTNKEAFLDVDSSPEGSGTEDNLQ
TMEM16A inh: blocks the mouse calcium-activated chloride channel TMEM16A | HEK293 TMEM16A/YFP iodide influx fluorescence, ionomycin | normalized B-score (activity score, 25-100; higher = stronger inhibition) at 10 µM | 310,000 compounds, 1.2% hits;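 active = ratio plate-corrected score three or more library SD toward inhibition, starting fluorescence score within five deviations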;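 also: score derived from kinetic fluorescence span divided by baseline fluorescence per well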
TMEM16A act: activators or potentiators of mouse TMEM16A chloride channel. HEK293 TMEM16A/YFP-H148Q/I152L, iodide quench fluorescence; hits give low values. B-score at 10 µM. 340,000 compounds, 0.3% hits. AID 623877. Q8BHY3;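 active = fluorescence-ratio B-score plate-corrected deviation score at least 3 library SD below zero, with starting fluorescence score within 5 deviations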;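 also: channel opened by trigger with iodide after compound preincubation; score built on the fluorescence ratio of max minus min over baseline; more negative score means more quench and so TMEM16A activation or potentiation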
CHT block: human CHT choline transport inhibition; Q9GZV3; B-score at 10 µM; CHT-expressing cells, membrane potential dye, choline response; hits give low values; 310,000 compounds, 0.86% hits;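 active = B-score over 3 SD under the library average, and starting fluorescence ratio not unusually high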;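 also: choline stimulus applied at its EC90 after an EC20 pre-addition; B-score computed on integrated fluorescence ratio after choline addition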
CHT block conf: confirmation of human choline transporter CHT inhibitors; 2,400 compounds, 70% hits; CHT-expressing cells, choline membrane potential dye; LV-to-AA substituted CHT, HEK293 cells; shares compounds with CHT block; AID 493221; CHT activity remaining % of control (hits give low values), % at 10 µM;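 active = choline transporter activity left, mean of duplicates at 10 µM, below buffer-only control mean minus 3 SD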;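 also: depolarization triggered by choline at its EC90 following an EC20 pre-addition; 0% = hemicholinium-3 full block and 100% = buffer-only control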
HEK293 MPD ctr: activity in parental HEK293 cells lacking CHT; 2,400 compounds, 4% hits; membrane potential ratio readout (active if shifted either direction beyond buffer ±3SD; no single direction) at 10 µM; AID 493222; shares compounds with CHT block; membrane potential dye, choline response; active = decrease or increase beyond buffer ±3SD;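 also: parental cells lack the transporter so any hit is non-specific; ratio is peak minus trough fluorescence over baseline after EC90 choline challenge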
* hit, by the source's call; i = inactive; / = no result given. Sampled rows, rich in hits. Any-hit rate of the full collection: about 2.4%.

SMILES | CHT PAM | TMEM16A inh | TMEM16A act | CHT block | CHT block conf | HEK293 MPD ctr
O=C(O)/C(=C\c1ccc(-c2ccccc2[N+](=O)[O-])o1)c1ccccc1 | i | i | i | -5.6* | i | i
CCC1CCCCN1CCCNC(=O)CCC(=O)N1CCOc2ccccc21 (stereo not given) | i | i | i | i | / | /
O=C(Cc1ccc(Cl)cc1)NNC(=S)NC(=O)c1cccs1 | i | i | i | -5.2* | i | i
O=C(Nc1ncc([N+](=O)[O-])s1)c1cccc([N+](=O)[O-])c1 | i | 100* | -4.6* | i | / | /
O=S(=O)(NCc1ccccc1)c1cccc2nsnc12 | i | i | i | i | / | /
Cc1ccc(C(=O)O)cc1NC(=S)NC(=O)c1ccc(COc2ccccc2)cc1 | i | 25* | i | -6.5* | 48%* | i
COCCN(CCOC)C(=O)c1ccc(CSc2nc3ccccc3s2)cc1 | i | 25* | i | i | / | /
COc1cc(C(=O)N2CCN(Cc3ccccn3)CC2)cc(OC)c1OC | i | i | i | i | / | /
COc1ccc(S(=O)(=O)N2CCN(CC(=O)Nc3ccc(C)c(F)c3)CC2)cc1 | / | / | i | / | / | /
CC(O)(CS(=O)(=O)c1ccc(Br)cc1)c1ccccc1 (stereo not given) | i | i | i | i | / | /
CSCCNC(=O)c1ccc(OC2CCN(CCc3ccccc3)CC2)cc1 | i | i | i | -5.2* | 46%* | 4.8*
CCn1cc(C(=O)NCCCN2CCC(C)CC2)c(=O)c2cc(S(=O)(=O)N(C)C3CCCCC3)ccc21 | i | i | i | -6.5* | 39%* | i
CCCn1c2ccccc2c2cnn(CC(=O)NCCN(C)C)c(=O)c21 | i | i | i | -8* | 19%* | i
C[n+]1c(-c2ccc(C=NNC(=O)c3ccc(C(=O)NN=Cc4ccc(-c5cn6ccccc6[n+]5C)cc4)cc3)cc2)cn2ccccc21 | / | / | i | / | / | /
CC(C)(C)OC(=O)NCCCCCc1nnc(SCC(=O)Nc2cccc(Cl)c2)o1 | i | 100* | i | -5.6* | i | i
O=C(c1c(O)c2ccccc2oc1=O)C1CCCCC1 | i | i | i | -7.5* | 58%* | i
COC(CN(C)C(=O)C1CCC(CNS(=O)(=O)c2ccc(C)cc2)CC1)OC (stereo not given) | i | i | i | i | / | /
Cc1cc(C(=O)CN2CCCC2)c(C)n1-c1ccc(Cl)cc1 | i | i | i | i | / | /
COc1ccc(-n2c(NC(=O)c3ccco3)c(C#N)c3nc4ccccc4nc32)cc1 | i | i | i | i | / | /
CC1CCN(CCc2nc3cc(NS(=O)(=O)c4ccccc4)ccc3n2C)CC1 | i | i | i | -9.3* | 37%* | i
Cc1ccc2nc(NC(=O)CSc3ncnc4c3oc3ccccc34)sc2c1 | / | / | i | / | / | /
CCOc1ccccc1NC(=O)CN(c1ccc(OC)cc1OC)S(=O)(=O)c1ccccc1[N+](=O)[O-] | i | i | -5.2* | i | / | /
CCN1CCc2c(C#N)c(N3CCOCC3)nc(NCCO)c2C1 | i | i | i | i | / | /
Cc1ccc(C(=O)N/C(=C\c2cccs2)c2nc3ccccc3[nH]2)cc1 | i | i | i | -5* | 64%* | i
CN1CCCN(c2ncnc3scc(-c4ccc(F)cc4)c23)CC1 | i | i | i | -10* | 24%* | i
SMILES | CHT PAM | TMEM16A inh | TMEM16A act | CHT block | CHT block conf | HEK293 MPD ctr
CCCSc1ccc([C@H]2N[C@@](C)(C(=O)OC)[C@H]3C(=O)N(C)C(=O)[C@@H]23)cc1 | i | i | i | i | / | /
CCCCNC(=S)Nc1ccc(F)cc1 | i | i | i | i | / | /
O=C(Nc1ncnc2sc3c(c12)CCCC3)c1ccncc1 | i | i | i | i | / | /
Cc1c(NC(=S)NC(=O)c2sc3ccccc3c2Cl)cccc1C(=O)O | i | i | i | i | / | /
O=C(N/N=C/c1ccncc1)c1cc([N+](=O)[O-])cc([N+](=O)[O-])c1 | i | i | i | i | / | /
CC(C)COP(=O)(OCC(C)C)C(O)c1ccc(N(C)C)cc1 (stereo not given) | i | i | i | i | / | /
COc1ccc(C(=O)NC(=S)NNC(=O)c2cccc(C)c2)cc1 | i | 25* | i | -7.8* | i | i
O=C(Nc1ccc(F)cc1)N1CCN(CCc2ccccc2)CC1 | i | i | i | -5.4* | 69%* | i
CCOC(=O)CSCc1c(C#N)c2ccccc2n1C | i | i | i | -6.8* | i | i
Cc1ccc(N=Cc2cc(Cc3ccccc3Cl)cc([N+](=O)[O-])c2O)c(O)c1 | i | i | i | -7.8* | 64%* | i
Clc1ccc(CSc2ncnc3nc[nH]c23)cc1 | i | i | i | -6.2* | i | i
COc1ccc(CCNc2ncnc3c2oc2ccccc23)cc1OC | i | 100* | i | i | / | /
Nc1ncnc2c1ncn2C1OC(CO)C(O)C1O (stereo not given) | i | i | i | -10* | 37%* | i
CC(=O)c1cn(CCCCCCCn2cc(C(C)=O)c(=O)[nH]c2=O)c(=O)[nH]c1=O | i | i | i | i | / | /
CN(C)c1ccc(O)c2c1CC1CC3C(N(C)C)C(=O)C(C(N)=O)=C(O)[C@@]3(O)C(=O)C1=C2O (stereo not given in full) | i | i | i | i | / | /
Cc1ccc(S(=O)(=O)N2[C@@H](c3ccc(Cl)cc3)C(C(=O)O)=CC[C@H]2c2ccc(Cl)c(Cl)c2)cc1 | i | 100* | i | -6.2* | 65%* | i
COc1cc(CSc2nnnn2-c2ccc(C)cc2)cc(OC)c1OC | i | i | i | i | / | /
CCCCC(CC)C(=O)NCc1ccccc1OC (stereo not given) | i | i | i | -5.6* | i | i
O=S(=O)(NCc1c(Cl)cccc1Oc1ccccc1)c1ccccc1 | i | i | i | i | / | /
Cc1ccnc(N/N=C/c2ccccc2)n1 | i | i | i | i | / | /
Cc1nn(-c2ccccc2)c2nc(N)c(C#N)c(-c3ccc(C(C)(C)C)cc3)c12 | i | i | i | i | / | /
O=C(Nc1ccc(F)cc1)Nc1ccccc1NS(=O)(=O)c1cccs1 | i | i | i | -5.3* | i | i
Cc1cc(C)nc(/N=C(\N)N2CCc3ccccc32)n1 | i | i | i | i | / | /
